Cruzain Triton = qHTS Assay for Promiscuous and Specific Inhibitors of Cruzain (with detergent); AID 1478, 2009; Cruzipain (Trypanosoma cruzi), P25779; purified cruzain, Z-FR-AMC fluorescence, 0.01% Triton; actives 0.43% (n = 200,000); Potency, µM, for the others: max response, negative = inhibition, usual class: inhibitors;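 also: plate controls were neutral wells for no effect and buffer without enzyme for full effect; nearly all actives have a fitted effect of over 40% in size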
Target sequence (P25779 123-467 limits assumed): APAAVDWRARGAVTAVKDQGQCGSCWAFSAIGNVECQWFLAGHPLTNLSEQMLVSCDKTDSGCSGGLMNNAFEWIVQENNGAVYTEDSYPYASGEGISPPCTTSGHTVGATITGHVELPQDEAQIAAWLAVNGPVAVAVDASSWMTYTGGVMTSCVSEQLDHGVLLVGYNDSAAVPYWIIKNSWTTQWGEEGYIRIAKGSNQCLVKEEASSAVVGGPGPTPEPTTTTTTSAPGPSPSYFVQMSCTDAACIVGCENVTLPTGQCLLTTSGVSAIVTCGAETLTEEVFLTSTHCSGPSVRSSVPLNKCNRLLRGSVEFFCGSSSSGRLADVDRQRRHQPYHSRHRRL
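Cruzain (1.5 nM) preincubated 15 min at RT with compound in 100 mM sodium acetate pH 5.5, 5 mM DTT, 0.01% Triton X-100. Reaction started with 2 uM Z-FR-AMC; AMC fluorescence (ex 360/em 450 nm) change over 60 s gave rate.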
Cruzain inh noDet = qHTS Assay for Promiscuous and Specific Inhibitors of Cruzain (without detergent) | Potency, µM, for inactives: max response, negative = inhibition, most hits filed as inhibitors | actives 2.3% (n = 200,000) | Cruzipain (Trypanosoma cruzi), P25779 | purified cruzain, Z-FR-AMC fluorescence, no detergent;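 also: plate controls were enzyme without inhibitor for no effect and buffer without enzyme for full effect; nearly all actives have a fitted effect of over 40% in size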
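Purified cruzain at 1.5 nM, pre-incubated 15 min with compound at room temperature in 100 mM sodium acetate pH 5.5, 5 mM DTT, 0.00005% Triton X-100. Reaction started with 2 uM Z-FR-AMC; AMC fluorescence increase over 60 s gives rate.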
* marks the source's active call; other numbers are inactive results; u = inconclusive; x = no result shown; ! = not active in a repeat. Compounds with a hit are over-represented: about 2.5% of the library has one in this group of screens. Calls follow the shape of the dose curve; as a rule, active = well fitted curve in the direction sought with a large enough effect; inconclusive = small, poorly fitted or top-dose-only effect, or another doubt; inactive = no such curve, though single readings can be large; an effect the other way counts as inactive or inconclusive. Potency is read from the fitted curve at half-maximal effect.

SMILES | Cruzain Triton | Cruzain inh noDet
Cc1ccc2nc(NC(=O)c3ccc(S(=O)(=O)N4CCCc5ccccc54)cc3)sc2c1 | 1% | 6.3µM*!
CCOc1nc2cccc(C(=O)OC(C)OC(=O)OC3CCCCC3)c2n1Cc1ccc(-c2ccccc2-c2nn[nH]n2)cc1 (centres undefined) | 14µM* | u
COc1ccc(C2c3cccn3CCN2S(=O)(=O)c2ccc([N+](=O)[O-])cc2)cc1 (centres undefined) | -3% | 25µM*
COc1cccc([C@@H]2Oc3ccc(Br)cc3C(=O)[C@H]2OC(=O)NS(=O)(=O)c2ccc(C)cc2)c1 | 1% | -11%
COC(=O)c1c(NC(=O)c2ccc(Br)s2)sc2c1CCC2 | -6% | 10µM*
N#C/C(=C\c1cn(Cc2ccccc2)c2ccccc12)C(=O)NCc1ccco1 | -6% | -13%
NC1=N[C@H](c2ccc(Cl)cc2)N(c2ccc(S(N)(=O)=O)cc2)C(N)=N1 | -2% | 2%
O=C(Nc1ccccc1)C(=O)c1cn(CC(=O)N2CCCCC2)c2ccccc12 | -9% | -20%
COC(=O)CSc1nc2ccc(NC(=O)CSc3nnnn3Cc3ccccc3)cc2s1 | -11% | 7%
CCOC(=O)CC(SP(=O)(OC)OC)C(=O)OCC (centres undefined) | 7% | 4%
CC(C)(C)c1ccc(CN(Cc2ccco2)c2cnc(S(C)(=O)=O)nc2C(=O)Nc2ccc(F)cc2)cc1 | -4% | 7.9µM*
Nc1[nH]nc2c1NN(c1ccc(Cl)cc1Cl)N2 | -17% | 20µM*
CC(=O)Nc1ccc(NS(=O)(=O)c2ccc3[nH]c4c(c3c2)CCCCC4)cc1 | -11% | -30%
CCOCCCNC(=O)C(NC(=O)c1cnccn1)c1ccc(C)cc1 (centres undefined) | -4% | 5%
O=c1cc(CN2CCOCC2)c2c(ccc3ccccc32)o1 | -2% | 0%
Brc1ccc(-c2ccc(/C=N/Nc3nc4ccccc4[nH]3)o2)cc1 | u | 7.9µM*
C=CCn1c(=O)c2ccc(C(=O)NCc3ccccc3)cc2n(Cc2ccccc2Cl)c1=O | 2% | 25µM*
CCCCC[C@H](O)/C=C/[C@@H]1[C@@H](C/C=C\CCCC(=O)O)[C@@H](O)C[C@H]1O | 0% | u
COc1ccc(Cn2nnnc2C(c2cccs2)N2CCN(c3ccc([N+](=O)[O-])cc3)CC2)cc1 (centres undefined) | -3% | 32µM*
CC(C)CC(c1nnnn1Cc1cccs1)N1CCN(c2nc3ccccc3s2)CC1 (centres undefined) | -5% | 32µM*
CN1CCc2nc3sc(C(=O)c4ccc(F)cc4)c(N)c3cc2C1 | -6% | -1%
O=C(Nc1ccc(Cl)cc1C(=O)c1ccccc1)c1ccccc1 | 1% | -17%
COc1ccc(NC(=O)Cn2c(=O)n(Cc3ccco3)c(=O)c3sc4ccccc4c32)c(OC)c1 | -3% | 3%
CC(/C=C1\SC(=S)N(NC(=O)c2ccccc2C)C1=O)=C\c1ccccc1 | -6% | u
CCN(CC)c1nc(N2CCOCC2)c(C#N)c2c1CN(C)CC2 | 0% | 2%
SMILES | Cruzain Triton | Cruzain inh noDet
Cc1cc(C)c2nc3c(c([C@H](O)C4CCCCN4)c2c1)CC/C3=C/c1ccc(Cl)cc1 (some centres undefined) | 6% | -1%
COc1ccccc1Nc1nc(-c2cccc(N3C(=O)c4ccccc4C3=O)c2)cs1 | -3% | 7.9µM*
COc1ccc(C2CC(c3cccs3)=NN2c2nc(-c3ccccc3)cs2)cc1OC (centres undefined) | -4% | 7.9µM*
O=C(NCc1ccc(-c2nc3ccccc3s2)cc1)c1ccc(Br)o1 | 1% | u
CC(C)=CCC/C(C)=C\COc1c2ccoc2cc2oc(=O)ccc12 | -4% | -9%
CC(=O)OC1CC[C@@]2(C)C3=CC(=O)[C@]4(C)C(CC5OC6(OCC(C)CC6Br)C(C)C54)C3CC[C@H]2C1 (some centres undefined) | 5% | 0%
O=C(NC(Cc1c[nH]c2ccccc12)C(=O)O)c1ccccc1 (centres undefined) | -3% | -8%
C[N+](C)(C)c1cc2c(nn1)Nc1ccccc1S2 | -1% | 14%
COc1ccc(OC)c2sc(NC(=O)c3ccc(Cl)s3)nc12 | 5% | -7%
O=c1c2sc3ccccc3c2n(Cc2ccc(Cl)cc2)c(=O)n1Cc1ccco1 | -9% | -14%
O=C1OC(c2ccc(O)c(-c3ccccc3)c2)(c2ccc(O)c(-c3ccccc3)c2)c2c(Cl)c(Cl)c(Cl)c(Cl)c21 | 1% | -1%
CC[C@H](C)[C@H](NC(=O)[C@H](Cc1ccc(O)cc1)NC(=O)[C@@H](N)C(C)C)C(=O)N[C@@H](Cc1cnc[nH]1)C(=O)N1CCC[C@H]1C(=O)N[C@@H](Cc1ccccc1)C(=O)O | 14µM* | 16µM*
C(=N\Nc1nc2ccccc2[nH]1)/c1c[nH]c2ccccc12 | u | 16µM*
COc1ccc(N=Nc2nc(-c3ccccc3)c(-c3ccccc3)[nH]2)cc1 | -2% | 25µM*
Cc1oc(-c2ccc(C(=O)NCc3ccc(Cl)cc3)cc2)nc1CS(=O)(=O)c1ccccc1 | -4% | 25µM*
CCCc1nc(C(C)(C)O)c(C(=O)OCc2oc(=O)oc2C)n1Cc1ccc(-c2ccccc2-c2nn[nH]n2)cc1 | -1% | u
COC(=O)NC(=S)Nc1ccc(Oc2ccc(Cl)cc2Cl)c(Cl)c1 | -4% | 25µM*
O=C(Nc1ccc(/C=C/c2nc3ccccc3o2)cc1)c1c(F)cccc1F | -1% | 10µM*
O=C(N/N=C/c1ccc[nH]1)c1ccccc1[N+](=O)[O-] | -4% | -10%
O=C(Nc1cccc(Cl)c1)c1ccc2nc(CCc3ccccc3)oc2c1 | -7% | 6%
Cc1cccc(NC(=O)/C(C#N)=C/c2ccc(C)o2)c1 | -9% | 2%
COc1ccc(C2C(C#N)=C(N)N(c3ccccc3)C3=C2C(=O)CCC3)cc1Cn1cc([N+](=O)[O-])cn1 (centres undefined) | -1% | 20µM*
CCCCC[C@H](O)/C=C/[C@@H]1[C@@H](C/C=C\CCCC(=O)OC)[C@@H](O)C[C@H]1O | 25µM* | u
Cc1cccc(C(=O)Nc2ccc(-c3nc4cc(C(C)C)ccc4o3)cc2)c1 | -2% | -13%
CC1CCN(S(=O)(=O)c2cn(CC(=O)Nc3cccc(C(F)(F)F)c3)c(=O)c3ccccc23)CC1 | -5% | u
SMILES | Cruzain Triton | Cruzain inh noDet
Cc1oc2ccc(OCc3ccc(F)cc3)cc2c1C(=O)O | -3% | -12%
Cc1cccc(NC(=O)NCc2ccc3c(c2)cc(C)n3C)c1 | 6% | 7.9µM*
CCN(CC)CCCNC(=S)N1CCn2c(nc3ccccc32)C1 | 13µM* | -4%
O=C(CCN1CCN(c2ccccc2F)CC1)Nc1ccccc1F | 6% | -3%
COc1cc2c(cc1NC(=O)CSc1nccn1C)oc1ccccc12 | -11% | 8%
COC(=O)Cn1c(=NC(=O)c2sc3ccccc3c2Cl)sc2cc(S(N)(=O)=O)ccc21 | -5% | -18%
Cc1ccc(/C=N/NC(=O)c2cc3c(ccc4ccccc43)o2)cc1[N+](=O)[O-] | -2% | 6.3µM*
Cc1ccc(C(=O)Nc2ncc(Cc3ccccc3)s2)o1 | -2% | -6%
CCc1ccc(NC(=O)C(CC)Sc2nc3cc4c(cc3c(=O)n2Cc2ccco2)OCO4)cc1 (centres undefined) | 6% | 25µM*
CCC(C(=O)NCCCN(CC)CC)n1ncn2c(cc3occc32)c1=O (centres undefined) | -3% | -7%
Cc1cccc(CSCCNC(=O)C2CCN(S(=O)(=O)Cc3ccccc3)CC2)c1 | -3% | 1%
COc1ccccc1N=Nc1nc(-c2ccccc2)c(-c2ccccc2)[nH]1 | -5% | -23%
COC(=O)C1(C(=O)OC)CC2=CC(CC2=O)Cc2ccccc2[C@@H]1C[N+](=O)[O-] (some centres undefined) | 2% | -8%

Bioassay records deposited in PubChem BioAssay by National Center for Advancing Translational Sciences (NCATS).
